Screening results: PubChem, National Center for Advancing Translational Sciences (NCATS)
This excerpt belongs to a sample that is enriched for hits.
Tb PYK inh – blocks Trypanosoma brucei pyruvate kinase; actives 0.12% (n = 410,000); Potency, µM (doses to about 76.8 µM), without a hit: at the top dose activity, negative = inhibition, usual class: inhibitors; TbPYK enzyme, Kinase-Glo Plus ATP luminescence, 45 min; Q57TT1; note: potency is the fitted concentration of half-maximal effect; % is set by controls: 0 for no effect and ±100 for the full control effect; nearly all actives have a fitted effect of over 50% in size
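Activity of T. brucei pyruvate kinase was followed by Kinase-Glo Plus luminescence after the enzyme reacted 45 min at room temperature with 130 uM ADP (final) and substrate. Test compounds were added before ADP at multiple concentrations.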
Cycloheximide cs – affects cycloheximide protein synthesis inhibition readout, counter-screen; cell reporter, cycloheximide protein synthesis inhibition counterscreen; max response, %; actives 12% (n = 300,000); AID 2314; in the data active = max response mostly above about 13%, no sharp cut-off; inactive = mostly below about 14%; note: read at 38.3 µM for the half of the compounds with a filed dose; 0% is about no effect
LmPK inhibitor – LmPK (Leishmania mexicana) enzyme inhibition | actives 0.37% (n = 290,000) | Potency, µM (series often up to 57.5 µM), for inactives: at the top dose activity change, negative = inhibition, most hits filed as inhibitors | purified LmPK, Kinase-Glo ATP luminescence, 1 h; note: potency is the fitted concentration of half-maximal effect; % is set by controls: 0 for no effect and ±100 for the full control effect
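0.1 nM LmPK, 0.5 mM PEP, 0.1 mM ADP; 50 mM imidazole pH 7.2, 7 mM MgCl2, 50 mM KCl; 1 h RT. Kinase-Glo luminescence readout, normalized to no-enzyme (full inhibition) and uninhibited wells.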
RE007 growth inh – less growth of the S. pombe RE007 Vpr strain; S. pombe RE007 Vpr strain, BacTiter-Glo ATP luminescence, 24 h; Potency, µM (titrated, usually from 92.2 µM), without a hit: at the highest dose activity change, negative = less growth, usual class: inhibitors; actives 0.21% (n = 360,000); active = well fitted falling curve with a large enough effect; inconclusive = small, poorly fitted or top-dose-only effect; inactive = no such curve, though single readings can be large or run the other way; note: potency is the fitted concentration of half-maximal effect; % is set by controls: 0 for no effect and ±100 for the full control effect; nearly all actives have a fitted effect of over 50% in size
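Fission yeast strain RE007, carrying one chromosomally integrated HIV-1 vpr copy, was seeded at OD 0.01 in PMG+AL medium with 23 nL pinned compound. After 24 h at 30 °C and 99% humidity, viability was read by BacTiter-Glo luminescence.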
Giardia FBPA inh – inhibitors of Giardia lamblia fructose-1,6-bisphosphate aldolase | A8B2U2 | actives 0.71% (n = 290,000) | Potency, µM (doses to about 59.6 µM), for inactives: top-dose activity, negative = inhibition, hits mostly inhibitors | purified Giardia FBPA; note: potency is the fitted concentration of half-maximal effect; % is set by controls: 0 for no effect and ±100 for the full control effect; nearly all actives have a fitted effect of over 55% in size
Target sequence (A8B2U2 whole entry, looked up): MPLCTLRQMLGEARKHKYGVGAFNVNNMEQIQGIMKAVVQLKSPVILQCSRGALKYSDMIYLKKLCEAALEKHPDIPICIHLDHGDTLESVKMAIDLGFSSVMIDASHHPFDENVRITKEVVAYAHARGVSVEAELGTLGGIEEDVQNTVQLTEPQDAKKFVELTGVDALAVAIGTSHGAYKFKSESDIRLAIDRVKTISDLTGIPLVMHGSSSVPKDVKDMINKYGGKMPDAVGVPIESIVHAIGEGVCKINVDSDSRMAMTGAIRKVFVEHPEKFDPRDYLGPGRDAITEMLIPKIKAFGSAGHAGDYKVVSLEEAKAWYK
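40 nM FBPA preincubated 10 min at RT with compound (up to 57.5 uM final), then substrate plus GAPDH/TPI/NAD/arsenate coupling and diaphorase/resazurin added. Fluorescence read after 20 min at RT, 525/598 nm.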
Shiga inhibitor – Shiga toxin inhibition; actives 9.2% (n = 290,000); Vero cells, Shiga toxin protein synthesis inhibition reporter; inhibition, % at 38.7 µM; in the data active = inhibition mostly above about 28%, no sharp cut-off; inactive = mostly below about 43%; note: 0% is about no effect
The depositor's hits bear a star; ? = inconclusive; . = not tested or not shown; [ ] = dose if it differs, or a comment. Unless noted, calls come from the whole dose curve; as a rule, active = well fitted curve in the direction sought with a large enough effect; inconclusive = small, poorly fitted or top-dose-only effect, or another doubt; inactive = no such curve, though single readings can be large; an effect the other way counts as inactive or inconclusive.

SMILES	Tb PYK inh	Cycloheximide cs	LmPK inhibitor	RE007 growth inh	Giardia FBPA inh	Shiga inhibitor
COc1cccc2c(=O)c3cccc(N)c3[nH]c12	0%	-2	-14%	3%	1.8µM*	-2
O=C(COC(=O)c1cccnc1SCC(=O)NCc1ccccc1)NCc1ccccc1	1%	11	2%	1%	-1%	4
CCOC(=O)c1ccc(N2C(=O)CC(Sc3nnc(C)s3)C2=O)cc1 (configuration not stated)	?	-3	4%	20µM*	-21%	-4
C/C(=N/NC(=O)c1cc(C(C)C)[nH]n1)c1cccs1	-3%	16	?	-17%	-1%	39
COc1cccc(CNC(=O)COC(=O)CCCNC(=O)c2ccc(Cl)cc2)c1	2%	.	.	24%	.	.
CCN(CC)S(=O)(=O)c1cccc(-c2cn3cc(C)ccc3n2)c1	5%	66*	2%	-12%	?	98*
COc1ccccc1CNC(=O)C(CCSC)NS(=O)(=O)c1ccc2c(c1)oc(=O)n2C (configuration not stated)	2%	52*	2%	-6%	0%	42
CSc1ccccc1NC(=O)COc1ccc(Cl)cc1Cl	-4%	17*	0%	27%	3%	43*
COc1ccc(C(=O)C2CCCN(C(=O)CCc3scnc3C)C2)c(C)c1 (configuration not stated)	-4%	47*	-2%	15%	?	92*
CSc1ccc(CCNc2ncnc3onc(-c4ccc(Cl)cc4)c23)cc1	-3%	.	.	.	.	.
CCOc1ccc(C(=O)NC(C)CCc2ccccc2)cc1 (configuration not stated)	0%	28*	3%	5%	0%	29*
Cc1c(C(=O)Nc2cccc([N+](=O)[O-])c2)csc1-c1ccccc1	6%	46*	-2%	1%	-24%	83*
Cc1cc(C)n(-c2cc(C(C)(C)C)nc3c(-c4ccc(Cl)cc4)cnn23)n1	-2%	29*	2%	-14%	0%	64*
N#Cc1c(NC(=O)CSc2ncc(-c3ccccc3)n2CC2CCCO2)sc2c1CCCC2 (configuration not stated)	-6%	-1	0%	-12%	-1%	-19
COc1cccc(/C=N/n2c(=O)[nH]c3ccccc32)c1OC	-2%	38*	0%	-26%	-2%	42*
Cc1cccc(Nc2nn3c(=O)c4cc5c(cc4nc3s2)OCO5)c1	-2%	.	.	.	.	.
O=C(COC(=O)c1ccccc1Cl)NCCC1=CCCCC1	2%	31*	-4%	6%	2%	83*
COc1ccc(C2=Nn3c(nnc3-c3ccccc3OC)SC2)c(OC)c1	.	-1	.	.	4%	-7
O=C(COc1ccccc1[N+](=O)[O-])Nc1ccc2c(c1)OCO2	3%	31*	4%	-4%	1%	66*
CCC1=C2CC[C@H]3C(=O)N(C)C(=O)[C@H]3[C@H]2[C@@]2(C)C(=O)N(CC3CC3)C(=O)N2C1=O	.	.	.	.	5%	.
S=C(NN=C(C1CC1)C1CC1)Nc1ccccc1	-6%	34*	3%	-15%	-25%	43*
Nc1cccc(Oc2ccc3c(c2)C(=O)N(CC2CCCO2)C3=O)c1 (configuration not stated)	0%	35*	3%	2%	4%	82*
Cc1cc(C)n2c(SCCC(C)C)nnc2n1	-1%	19*	1%	4%	9%	89
Cc1ccc(NC(=O)[C@@H](C)NC(=O)[C@@H]2Cc3ccccc3CN2)cc1	0%	24*	7%	-3%	.	22
CSc1ccccc1OCc1cc(C(=O)NCCN2CCCc3ccccc32)no1	-2%	33*	-1%	-3%	-16%	16
SMILES	Tb PYK inh	Cycloheximide cs	LmPK inhibitor	RE007 growth inh	Giardia FBPA inh	Shiga inhibitor
O=C(Nc1ccn(Cc2ccccc2)n1)c1ccc2c(c1)OCO2	2%	24*	-4%	-7%	-6%	42*
CCc1ccc(-c2cn3c(n2)SCC3)cc1	1%	47*	-15%	-8%	-2%	68*
CC1=NN(c2ccccc2)C(=O)C1C=Nc1ccccc1O (configuration not stated)	-5%	14	-1%	-2%	0%	27*
CC(C)c1ccccc1Oc1c(C(F)(F)F)oc2c(CN3CCN(C)CC3)c(O)ccc2c1=O	-4%	.	.	.	.	.
Clc1ccc(-n2nnc(-c3nccs3)n2)cc1Cl	?	29*	-3%	5%	-9%	74*
S=C(Nc1ccc2c(c1)OCCO2)Nc1ccc2c(c1)OCO2	-2%	57*	-2%	-4%	-22%	120*
CC1CCC2C(=O)OC(CN=[N+]=[N-])CN2C1c1ccc(Br)cc1 (configuration not stated)	.	.	.	.	-1%[12.9 µM]	.
CC(C(=O)Nc1ccc2c(c1)OCO2)N(C)CC(=O)Nc1ccccc1Cl (configuration not stated)	0%	.	.	-19%	.	.
Fc1ccc(OCc2nc3ccccc3s2)cc1	-1%	52*	?	-7%	-4%	114*
O=C(COC(=O)C(Cc1ccccc1)NC(=O)c1ccc(Cl)cc1)c1ccc(Cl)cc1 (configuration not stated)	-7%	9	4%	6%	1%	-7
O=C(CCc1nc2ccccc2s1)N1CCN(S(=O)(=O)c2cccs2)CC1	1%	12	4%	-14%	0%	39
COc1ccc(C(=O)NC(C)CCc2ccccc2)c(O)c1 (configuration not stated)	5%	30*	-2%	4%	-10%	68*
Cc1ccsc1/C=c1\sc2ncnn2c1=O	3%	-1	-2%	-18%	1%	-12
COc1cc(/C=C2\NC(=S)NC2=O)ccc1OCc1cccc(C(=O)O)c1	-13%	79*	-6%	-3%	-8%	102*
COc1ccc(NC(=O)c2cccc(NC(=O)C(C)C)c2)c([N+](=O)[O-])c1	9%	22*	-1%	7%	9%	22*
CC(=O)Nc1ccn(C2COC(COC(=O)c3ccccc3)O2)c(=O)n1 (configuration not stated)	3%	.	.	.	.	.
C=CCn1c(O)c(C(CC)=Nc2cccc(C(=O)O)c2)c(=O)[nH]c1=O	8%	76*	0%	18%	-21%	76*
O=C(CNCc1ccccc1)Nc1ccc(Cl)cc1	1%	28*	4%	3%	2%	79*
C#CCCCO/N=C1/[C@H]2O[C@@H]2[C@@H](O)[C@H]2[C@H]1CCn1c(=O)n([C@@H](CC)c3ccccc3)c(=O)n12	.	.	.	.	1%[12.9 µM]	.
O=C(COc1ccccc1)NCCSc1ccccc1	-11%	14*	2%	-13%	5%	40
COC(=O)Cn1cc(/C=N/NC(=O)c2ccc(C#N)cc2F)c2ccccc21	-2%	-1	-1%	-8%	3%	-6
CCOC(=O)C1CCCN(C(=O)c2ccc3c(c2)N(Cc2cccc(Cl)c2)C(=O)c2ccccc2S3(=O)=O)C1 (configuration not stated)	-1%	.	.	.	.	.
O=C(COC(=O)c1ccc(Cl)nc1)Nc1ccc2c(c1)CCC2	0%	.	.	-4%	.	.
COc1ccccc1N1CCN(Cc2ccc(OC)c(OC)c2OC)CC1	.	-2	8%	11%[3.69 µM]	-28%	-7
COC(=O)c1ccc(CSC2=NCCS2)cc1	-2%	61*	-6%	-10%	3%	79*
